Measurements as given in PubChem BioAssay AID1159580 (chemical genetic matrix, 2015).
“And” between values parts separate entries of the source, which are not always exact repeats. Identical values can stand only once. Hit rate of the full screen: of about 5,500 compounds, about 2,000 (36%) were called active. Another 18% or so got no clear call; they are omitted. Rule as the data show it: active = normalized growth mostly below about 0.91 (no sharp cut-off); inconclusive = no clear call, values can overlap the other calls; inactive = mostly above about 0.92. The list shows a part of the results.

Experiment: chemical genetic growth profiling, strain panel (AID 1159580);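 also: tested at 20 µM; growth read once vehicle control cultures reached saturation at 30 °C; 1 = growth at the plate median or of vehicle wells; lower values mean less growth of the strain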
Details: S. cerevisiae deletion strains, growth OD

Measured: normalized growth

O=C(O)c1cccnc1C(=O)O
inactive: locus YAL013W, strain DEP1, stronger effect = lower value 1.01 and 1.02 | locus YAL021C, strain ccr4, stronger effect = lower value 1.02 | locus YAL026C, strain drs2, stronger effect = lower value 1 | locus YAL030W, strain snc1, stronger effect = lower value 0.999 | locus YAL040C, strain CLN3, stronger effect = lower value 1.05 | locus YBL061C, strain skt5, stronger effect = lower value 1 | locus YBR009C, strain hhf1, stronger effect = lower value 1.03 | locus YBR021W, strain FUR4, stronger effect = lower value 1.03 | locus YBR023C, strain chs3, stronger effect = lower value 0.996 | locus YBR171W, strain sec66, stronger effect = lower value 0.992 | locus YBR229C, strain ROT2, stronger effect = lower value 1.03 | locus YBR231C, strain swc5, stronger effect = lower value 1.04 | locus YBR279W, strain paf1, stronger effect = lower value 0.998 | locus YCL011C, strain gbp2, stronger effect = lower value 1.02 | locus YCL016C, strain dcc1, stronger effect = lower value 1.01 | locus YCL029C, strain bik1, stronger effect = lower value 0.991 | locus YCL061C, strain MRC1 (second series), stronger effect = lower value 1 | locus YCL069W, strain vba3, stronger effect = lower value 1 | locus YCR088W, strain abp1, stronger effect = lower value 0.99 | locus YDL005C, strain med2, stronger effect = lower value 0.98 | locus YDL035C, strain GPR1, stronger effect = lower value 1.03 | locus YDL040C, strain nat1, stronger effect = lower value 0.985 | locus YDL074C, strain BRE1, stronger effect = lower value 1.07 | locus YDL101C, strain DUN1, stronger effect = lower value 1.04 | locus YDL134C, strain PPH21, stronger effect = lower value 1.03 | locus YDL185W, strain tfp1, stronger effect = lower value 0.976 | locus YDL192W, strain arf1, stronger effect = lower value 1 | locus YDR001C, strain nth1, stronger effect = lower value 0.99 | locus YDR069C, strain doa4, stronger effect = lower value 1 | locus YDR101C, strain arx1, stronger effect = lower value 0.997 | locus YDR137W, strain rgp1, stronger effect = lower value 1.01 | locus YDR150W, strain NUM1, stronger effect = lower value 1.02 | locus YDR159W, strain sac3, stronger effect = lower value 0.986 | locus YDR162C, strain NBP2, stronger effect = lower value 1.02 | locus YDR195W, strain ref2 1.05 | locus YDR297W, strain sur2, stronger effect = lower value 1 | locus YDR318W, strain mcm21, stronger effect = lower value 0.997 | locus YDR334W, strain swr1, stronger effect = lower value 0.979 | locus YDR335W, strain msn5, stronger effect = lower value 1 | locus YDR363W, strain ESC2, stronger effect = lower value 1.04 | locus YDR388W, stronger effect = lower value 0.986 | locus YDR392W, strain spt3, stronger effect = lower value 0.984 | locus YDR502C, strain sam2, stronger effect = lower value 1.01 | locus YEL003W, strain gim4, stronger effect = lower value 0.995 | locus YEL037C, strain rad23, stronger effect = lower value 0.989 | locus YEL061C, strain CIN8 (second series), stronger effect = lower value 0.979 | locus YEL061C, strain CIN8, stronger effect = lower value 1.02 | locus YER002W, strain NOP16, stronger effect = lower value 0.994 | locus YER015W, strain faa2, stronger effect = lower value 1.01 | locus YER016W, strain bim1, stronger effect = lower value 0.967 | locus YER110C, stronger effect = lower value 1 | locus YER111C, strain swi4, stronger effect = lower value 0.986 | locus YER155C, strain BEM2 (second series), stronger effect = lower value 1.05 | locus YER155C, strain BEM2, stronger effect = lower value 1.01 | locus YER167W, strain BCK2, stronger effect = lower value 1.02 | locus YFR010W, strain ubp6, stronger effect = lower value 1.03 | locus YGL078C, strain dbp3, stronger effect = lower value 0.983 | locus YGL086W, strain mad1, stronger effect = lower value 1.01 | locus YGL167C, strain pmr1, stronger effect = lower value 1 | locus YGL173C, strain kem1, stronger effect = lower value 1 | locus YGL227W, strain vid30, stronger effect = lower value 0.972 | locus YGL240W, strain doc1, stronger effect = lower value 1.01 | locus YGL248W, strain PDE1, stronger effect = lower value 1.03 | locus YGL253W, strain hxk2, stronger effect = lower value 1.01 | locus YGR078C, strain PAC10, stronger effect = lower value 1.01 | locus YGR135W, strain pre9, stronger effect = lower value 1.01 | locus YGR229C, strain SMI1, stronger effect = lower value 1.04 | locus YGR252W, strain gcn5, stronger effect = lower value 0.938 | locus YHR013C, strain ard1, stronger effect = lower value 1 | locus YHR027C, strain rpn1, stronger effect = lower value 1.02 | locus YHR030C, strain SLT2, stronger effect = lower value 1.02 and 0.992 | locus YHR079C, strain IRE1 (second series), stronger effect = lower value 0.981 | locus YHR079C, strain IRE1, stronger effect = lower value 1 | locus YHR094C, strain hxt1, stronger effect = lower value 0.983 | locus YHR129C, strain ARP1, stronger effect = lower value 1.01 | locus YHR142W, strain chs7, stronger effect = lower value 1.02 | locus YHR200W, strain rpn10, stronger effect = lower value 0.984 | locus YIL066C, strain RNR3, stronger effect = lower value 1.05 | locus YIL073C, strain SPO22, stronger effect = lower value 1.01 | locus YIL125W, strain kgd1, stronger effect = lower value 0.971 | locus YIR030C, strain dcg1, stronger effect = lower value 0.998 | locus YJL092W, strain hpr5, stronger effect = lower value 0.99 | locus YJL095W, strain BCK1 (second series), stronger effect = lower value 1.01 | locus YJL095W, strain BCK1, stronger effect = lower value 1.07 and 0.998 | locus YJL115W, strain asf1, stronger effect = lower value 0.984 | locus YJL129C, strain trk1, stronger effect = lower value 0.986 | locus YJL134W, strain LCB3, stronger effect = lower value 1.01 | locus YJL154C, strain vps35, stronger effect = lower value 0.998 | locus YJL164C, strain tpk1, stronger effect = lower value 1.03 | locus YJL166W, strain qcr8, stronger effect = lower value 1.03 | locus YJL168C, strain set2, stronger effect = lower value 0.978 | locus YJL187C, strain SWE1 (second series), stronger effect = lower value 1.05 | locus YJL187C, strain SWE1, stronger effect = lower value 1 | locus YJR043C, strain POL32, stronger effect = lower value 1.02
